Measured values: PubChem BioAssay (NCI)
Compounds without any hit were thinned out: in the full panel of roughly 79,000, 15% have a hit. Activity calls are given as the source filed them. Cut-off read from the data, not from the text of the source: active = growth inhibition above about 70%; inactive = the rest.

What was measured:
[1] = NCI Yeast Anticancer Drug Screen. Data for the rad50 strain (AID 155);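 note: 0% = growth of vehicle-only cultures of the same strain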; settings: S. cerevisiae rad50 strain growth inhibition, stronger effect = higher value
Procedure, shortened: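 Yeast carrying a defined DNA repair defect were exposed to test compounds, and growth was compared with vehicle-treated controls to give percent inhibition.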

[2] = NCI Yeast Anticancer Drug Screen. Data for the mec2-1 strain (AID 157); settings: S. cerevisiae mec2-1 strain, stronger effect = higher value
Procedure, shortened: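 Yeast mec2-1 mutant treated with compound. Readout: growth inhibition vs vehicle controls.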

[3] = NCI Yeast Anticancer Drug Screen. Data for the sgs1 mgt1 strain (AID 161);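 note: 0% = growth of cultures given vehicle only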; settings: S. cerevisiae sgs1 mgt1 strain, stronger effect = higher value
Procedure, shortened: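 Read-out: growth inhibition vs vehicle controls. Cells: mutant yeast strain deficient in DNA damage repair.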

[4] = NCI Yeast Anticancer Drug Screen. Data for the cln2 rad14 strain (AID 165);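 note: 0% = growth equal to vehicle treated cultures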; settings: S. cerevisiae cln2 rad14 strain, stronger effect = higher value
Procedure, shortened: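 cln2 rad14 yeast strain; compound exposure; growth inhibition read vs vehicle controls.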

[5] = NCI Yeast Anticancer Drug Screen. Data for the bub3 strain (AID 167); settings: S. cerevisiae bub3 mutant strain, stronger effect = higher value
Procedure, shortened: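 Compounds were applied to a genetically altered yeast strain carrying a cell-cycle control defect. Growth inhibition was scored against vehicle-treated controls.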

[6] = NCI Yeast Anticancer Drug Screen. Data for the mlh1 rad18 strain (AID 175); settings: S. cerevisiae mlh1 rad18 strain growth inhibition, stronger effect = higher value
Procedure, shortened: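 Yeast w/ defined DNA-repair lesions; compound exposure; growth vs vehicle controls → % inhibition.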

[7] = at 5.0 µM (retest, dose inferred, filed as 0.5)
[8] = at 50.0 µM (retest, dose inferred, filed as 5.0)

SMILES | growth inhibition [1, 7] | growth inhibition [1, 8] | growth inhibition ([1]; at 50.0 µM) | growth inhibition [2, 7] | growth inhibition [2, 8] | growth inhibition ([2]; at 50.0 µM) | growth inhibition [3, 7] | growth inhibition [3, 8] | growth inhibition ([3]; at 50.0 µM) | growth inhibition [4, 7] | growth inhibition [4, 8] | growth inhibition ([4]; at 50.0 µM) | growth inhibition [5, 7] | growth inhibition [5, 8] | growth inhibition ([5]; at 50.0 µM) | growth inhibition [6, 7] | growth inhibition [6, 8] | growth inhibition ([6]; at 50.0 µM)
CCOC(=O)C1=C(Nc2ccc(Br)cc2)OC/C1=N\NC(=O)c1ccccc1O | 11% (inactive) | 11% (inactive) | 50.6% (inactive) | -16% (inactive) | -16% (inactive) | 53.5% (inactive) | 7% (inactive) | 7% (inactive) | 71.6% (active) | 4% (inactive) | 4% (inactive) | 25.7% (inactive) | 1% (inactive) | 1% (inactive) | 66.8% (inactive) | 5% (inactive) | 5% (inactive) | 67% (inactive)
CCCCN(C(=O)c1ccccc1)C1CCC(=O)c2[nH]c3ccccc3c21 (configuration not stated) | -3% (inactive) | 1% (inactive) | 85.5% (active) | -15% (inactive) | -28% (inactive) | 89.3% (active) | -7% (inactive) | 20% (inactive) | 76% (active) | -13% (inactive) | -1% (inactive) | 83.5% (active) | -18% (inactive) | 12% (inactive) | 80.6% (active) | 2% (inactive) | -15% (inactive) | 69.5% (inactive)
CCCCN1C(=O)C(=O)N(c2ccccc2)C1=O | -6% (inactive) | 5% (inactive) | 18.2% (inactive) | -7% (inactive) | 12% (inactive) | 32.9% (inactive) | -14% (inactive) | 1% (inactive) | 8.65% (inactive) | -29% (inactive) | -17% (inactive) | 73.8% (active) | -21% (inactive) | 11% (inactive) | 1.55% (inactive) | -5% (inactive) | 15% (inactive) | 16.9% (inactive)
CC1CCN(CCOC(=O)C(c2ccccc2)C2C=CCCC2)C1 (configuration not stated) | 8% (inactive) | 34% (inactive) | 62.9% (inactive) | 3% (inactive) | 37% (inactive) | 16.9% (inactive) | 8% (inactive) | 77% (active) | 51.1% (inactive) | 7% (inactive) | 37% (inactive) | 41.8% (inactive) | 9% (inactive) | 55% (inactive) | 36.5% (inactive) | 14% (inactive) | 75% (active) | 52.7% (inactive)
CC(C)=CCC/C(C)=C/COC(=O)Nc1ccccc1 | -7% (inactive) | -5% (inactive) | 15.7% (inactive) | -13% (inactive) | -7% (inactive) | 18.7% (inactive) | -2% (inactive) | 17% (inactive) | 62.3% (inactive) | -40% (inactive) | -5% (inactive) | 61% (inactive) | -2% (inactive) | -1% (inactive) | 52.8% (inactive) | -13% (inactive) | -11% (inactive) | 10.9% (inactive)
CC1CC(=O)OC(C(=O)c2ccccc2)N1c1ccc(C(F)(F)F)cc1N (configuration not stated) | 4% (inactive) | 30% (inactive) | 81.6% (active) | 11% (inactive) | 11% (inactive) | 65% (inactive) | 8% (inactive) | 38% (inactive) | 59.4% (inactive) | 0% (inactive) | 2% (inactive) | 56.4% (inactive) | 2% (inactive) | 10% (inactive) | 32.2% (inactive) | 3% (inactive) | 27% (inactive) | 88.4% (active)
CC(=O)c1cccc(NC(=O)C(=O)NNc2n[nH]c(=S)n2N)c1 | 16% (inactive) | 95% (active) | 89.4% (active) | -20% (inactive) | 94% (active) | 94.1% (active) | 6% (inactive) | 90% (active) | 92.9% (active) | 19% (inactive) | 77% (active) | 92.4% (active) | -19% (inactive) | 95% (active) | 92.8% (active) | 19% (inactive) | 94% (active) | 91.1% (active)
CC(O)(CO)CC(C)(O)CO (configuration not stated) | -2% (inactive) | -10% (inactive) | 12.9% (inactive) | 3% (inactive) | -6% (inactive) | -7.2% (inactive) | -1% (inactive) | -9% (inactive) | 1.8% (inactive) | -2% (inactive) | -14% (inactive) | 77% (active) | 2% (inactive) | -1% (inactive) | -1.05% (inactive) | 1% (inactive) | -11% (inactive) | -7.45% (inactive)
CC1(C)CC(O)C(O)C1 (configuration not stated) | -2% (inactive) | -2% (inactive) | -4% (inactive) | 2% (inactive) | 0% (inactive) | 7.25% (inactive) | 0% (inactive) | -1% (inactive) | 12.6% (inactive) | -2% (inactive) | -13% (inactive) | 67.5% (inactive) | 2% (inactive) | 11% (inactive) | -1.7% (inactive) | -1% (inactive) | -4% (inactive) | -5.6% (inactive)
C(=[CH]/[Sn]([c]1ccccc1)([c]1ccccc1)[c]1ccccc1)/c1ccccc1 | 96% (active) | 88% (active) | 94.8% (active) | 95% (active) | 94% (active) | 98.4% (active) | 98% (active) | 92% (active) | 96.2% (active) | 92% (active) | 86% (active) | 95% (active) | 97% (active) | 85% (active) | 99.2% (active) | 97% (active) | 84% (active) | 94.1% (active)
Cc1ccc(O)c(C(c2cc(C)ccc2O)c2ccccc2Cl)c1 | 96% (active) | 99% (active) | 98.2% (active) | 95% (active) | 99% (active) | 99.5% (active) | 91% (active) | 99% (active) | 99.2% (active) | 98% (active) | 99% (active) | 98.6% (active) | 85% (active) | 99% (active) | 98.5% (active) | 97% (active) | 95% (active) | 99% (active)
OC1CC2CCC(C1)N2CCCN1c2ccccc2Sc2ccc(Cl)cc21 (configuration not stated) | 12% (inactive) | 99% (active) | 99% (active) | 13% (inactive) | 80% (active) | 97.2% (active) | -4% (inactive) | 61% (inactive) | 99.1% (active) | -23% (inactive) | 74% (active) | 97.5% (active) | -20% (inactive) | 97% (active) | 99.2% (active) | 10% (inactive) | 97% (active) | 94.4% (active)
COc1ccc2c(C)cc(N/N=C/c3cccc(C)n3)nc2c1 | -1% (inactive) | 4% (inactive) | 75.1% (active) | -2% (inactive) | 8% (inactive) | 31.2% (inactive) | 4% (inactive) | 28% (inactive) | 97.4% (active) | 5% (inactive) | 5% (inactive) | 19.1% (inactive) | -4% (inactive) | -4% (inactive) | 22.2% (inactive) | -5% (inactive) | 19% (inactive) | 28.8% (inactive)
COC(=O)c1cc(-c2c[nH]cc2C(=O)OCc2ccccc2)cn1S(=O)(=O)c1ccc(C)cc1 | 17% (inactive) | 6% (inactive) | 92.5% (active) | 18% (inactive) | 11% (inactive) | 93.1% (active) | 7% (inactive) | -6% (inactive) | 94.4% (active) | 2% (inactive) | 2% (inactive) | 88.9% (active) | -39% (inactive) | 2% (inactive) | 87.3% (active) | 24% (inactive) | 22% (inactive) | 91.2% (active)
CCc1cccc(CC)c1Nc1nc2c(s1)C(=O)c1ccccc1C2=O | 100% (active) | 99% (active) | 89.5% (active) | 100% (active) | 99% (active) | 91.9% (active) | 100% (active) | 99% (active) | 92.7% (active) | 87% (active) | 98% (active) | 90.3% (active) | 100% (active) | 99% (active) | 92.2% (active) | 99% (active) | 98% (active) | 90.8% (active)
Cc1ccc(N=C(N)Nc2ccc(C)cn2)nc1 | 6% (inactive) | 78% (active) | 84.5% (active) | 2% (inactive) | 68% (inactive) | 77.9% (active) | 4% (inactive) | 69% (inactive) | 44.6% (inactive) | 19% (inactive) | 74% (active) | 40% (inactive) | -5% (inactive) | 70% (active) | 79.3% (active) | 5% (inactive) | 72% (active) | 41.5% (inactive)
Nc1c(C(=O)O)cccc1[N+](=O)[O-] | 2% (inactive) | -1% (inactive) | -5.1% (inactive) | 1% (inactive) | -2% (inactive) | 9.25% (inactive) | -1% (inactive) | -1% (inactive) | -9.1% (inactive) | -1% (inactive) | 3% (inactive) | 23.2% (inactive) | 1% (inactive) | 0% (inactive) | -2.1% (inactive) | 1% (inactive) | 3% (inactive) | -5.05% (inactive)
O=C([O-])C[n+]1c(/C=C/c2ccccc2)ccc2ccccc21 | -2% (inactive) | 69% (inactive) | 37.1% (inactive) | -3% (inactive) | 87% (active) | 5.35% (inactive) | -6% (inactive) | 92% (active) | 28.9% (inactive) | -3% (inactive) | 85% (active) | 13.9% (inactive) | 2% (inactive) | 84% (active) | 6.8% (inactive) | 0% (inactive) | 94% (active) | 32.3% (inactive)
Cc1ccc(S(=O)(=O)NNC2Oc3cc4c(cc3C(c3ccccc3O)C2C)OCO4)cc1 (configuration not stated) | -12% (inactive) | 98% (active) | 97.4% (active) | -3% (inactive) | 98% (active) | 95.7% (active) | -2% (inactive) | 98% (active) | 95.7% (active) | 19% (inactive) | 97% (active) | 97% (active) | -11% (inactive) | 98% (active) | 96.2% (active) | 22% (inactive) | 97% (active) | 96.2% (active)
